# A selection: hits, their analogues and other compounds. The true share with any hit is near 2.3%.
# Mcl1 Noxa PPI = Mcl-1/Noxa binding inhibitors, primary screen, biochemical, TR-FRET, 1536-well | Induced myeloid leukemia cell differentiation protein Mcl-1 (Homo sapiens), Q07820 | TR-FRET Mcl-1/Noxa peptide binding, 2 h | inhibition, % at 21.7 µM | 220,000 tested, 1.5% active | AID 1022, 2008;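 active = compounds that cut the protein-peptide binding signal by more than 50% relative to plate controls in a single-dose test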;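 note: His-tagged Mcl-1 with rhodamine Noxa BH3 peptide and terbium anti-His antibody; 0% = Mcl-1 plus Noxa peptide wells and 100% = peptide-only wells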
# Target sequence (Q07820 whole entry, looked up): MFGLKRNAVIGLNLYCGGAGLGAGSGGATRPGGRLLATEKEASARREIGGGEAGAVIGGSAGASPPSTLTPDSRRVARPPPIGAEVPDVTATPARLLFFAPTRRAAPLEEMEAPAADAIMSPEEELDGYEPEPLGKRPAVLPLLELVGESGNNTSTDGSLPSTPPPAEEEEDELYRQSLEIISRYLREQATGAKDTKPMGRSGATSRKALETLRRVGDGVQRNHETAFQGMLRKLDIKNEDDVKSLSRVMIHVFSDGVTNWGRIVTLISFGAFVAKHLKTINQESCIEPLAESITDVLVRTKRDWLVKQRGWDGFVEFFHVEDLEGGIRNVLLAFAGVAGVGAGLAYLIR
# GLD-1 RNA inh = GLD-1/TGE RNA complex disruptors, primary screen, biochemical, fluorescence polarization; purified GLD-1 + fluorescein TGE RNA; inhibition, % at 5.96 µM; 320,000 tested, 0.44% active; AID 2280, 2010;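 active = percent inhibition above a per-plate cutoff, the plate mean of test compounds plus 3 SD, cut at about 30% in these data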;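 note: 0% = DMSO wells with GLD-1 and probe and 100% = wells lacking GLD-1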
# Bcl-xL primary = inhibitors of human Bcl-xL, primary screen, biochemical, fluorescence polarization, HTS. Bcl-2-like protein 1 (Homo sapiens), Q07817. GST-Bcl-xL / FITC-Bim BH3 peptide fluorescence polarization. inhibition, % at 10.9 µM. AID 2129, 2009. 320,000 tested, 0.7% active;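 active = inhibition above the mean of all tested compounds plus 3 SD, cutoff set per campaign, cut at about 30% in these data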;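 note: 0% = DMSO wells and 100% = unlabeled Bim-BH3 peptide competitor; inhibitors lower millipolarization by displacing the labeled peptide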
# Target sequence (Q07817 whole entry, looked up): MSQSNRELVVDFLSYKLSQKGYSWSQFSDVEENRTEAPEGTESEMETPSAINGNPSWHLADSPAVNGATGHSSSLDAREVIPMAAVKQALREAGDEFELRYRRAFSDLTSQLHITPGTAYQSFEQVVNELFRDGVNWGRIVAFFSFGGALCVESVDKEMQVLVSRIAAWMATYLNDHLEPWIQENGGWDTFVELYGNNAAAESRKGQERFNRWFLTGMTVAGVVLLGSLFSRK
# Mcl-1 Bim block = inhibitors of Bim peptide binding to Mcl-1, primary screen, biochemical, bead-based flow cytometry, multiplex; Bim peptide-Mcl-1 binding; inhibition, % at 10 µM; 190,000 tested, 0.1% active; in the data active = inhibition above about 40%;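 note: 0% = no compound tracer wells and 100% = peptide blocker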
# Mcl1 Bid PPI = Mcl-1/Bid binding inhibitors, primary screen, biochemical, TR-FRET, 1536-well; AID 1021, 2008; inhibition, % at 21.7 µM; 220,000 tested, 0.97% active; TR-FRET Mcl-1/Bid-Dy647 peptide binding; Induced myeloid leukemia cell differentiation protein Mcl-1 (Homo sapiens), Q07820;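 active = compounds that cut the binding signal by more than half at the single screening dose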;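 note: His-tagged Mcl-1 with europium anti-His antibody binding Bid BH3 peptide; 0% = Mcl-1 plus peptide wells and 100% = peptide-only wells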
# MCL1 BIM primary = inhibitors of MCL1 binding to BIM-BH3, primary screen, biochemical, fluorescence polarization; GST-MCL1 / FITC-Bim-BH3 fluorescence polarization; 320,000 tested, 0.68% active; inhibition, % at 10.9 µM;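 active = inhibition above the mean inhibition of all tested compounds plus 3 SD, set per campaign, cut at about 40% in these data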;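 note: 0% = DMSO wells and 100% = unlabeled Bim-BH3 peptide control; higher means more loss of mP so more displacement of Bim peptide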
# * hit, by the source's call; x = no result given.
SMILES,Mcl1 Noxa PPI,GLD-1 RNA inh,Bcl-xL primary,Mcl-1 Bim block,Mcl1 Bid PPI,MCL1 BIM primary
CCS(=O)(=O)N1CCN(c2ccc(C(=O)NC3C4CC5CC(C4)CC3C5)cc2[N+](=O)[O-])CC1 (stereo unspecified),1,5,1,-1,55*,-2
CCN(c1ccc(NC(=O)COC(=O)c2ccc(C)c(S(=O)(=O)N3CCOCC3)c2)cc1)C(C)C,74*,3,5,-6,24,4
C/C=C/c1ccc(OCCCNC2CCCC2)c(OC)c1,9,-1,4,0,31,10
COC(=O)NNC(=O)C(C)Oc1ccc(Cl)cc1Cl (stereo unspecified),2,7,5,0,-12,2
c1ccc(-c2cn(C[C@H]3CC[C@H](Cn4cc(-c5ccccn5)nn4)O3)nn2)nc1,x,5,2,x,x,8
COc1cccc(CN2c3ccc(Br)cc3C(=O)CS2(=O)=O)c1,x,8,6,x,x,12
Nc1nonc1N/N=C/c1c(O)ccc2ccccc12,51*,0,3,1,-21,7
CCOc1ccc(C2C(C#N)=C(N)Oc3cc(C)n(Cc4ccco4)c(=O)c32)cc1OC (stereo unspecified),1,2,7,0,-30,14
Cc1ccc(NC(=O)CSc2nnc(-c3ccco3)c(-c3ccco3)n2)cc1,90*,1,23,2,2,33
CCCCC[C@H]1CN(C2CCCCC2)C(=O)[C@@H]1CC(=O)NCc1ccccc1,x,-3,11,x,x,13
Cc1cc(C)c(NC(=O)CN(C)CC(=O)N(C)CC(=O)Nc2c(Cl)cccc2Cl)c(C)c1,x,0,-8,x,x,-13
COc1ccc(/C=C(\C#N)c2nc3ccc(C)cc3[nH]2)cc1Oc1ccc(C(F)(F)F)cc1[N+](=O)[O-],0,2,-4,0,-12,-13
Cc1cccc2sc(NNC(=O)c3cc(=O)c4ccccc4o3)nc12,37,-8,4,-5,-56,-13
O=C1c2ccccc2C(=O)N1CN(C(=O)COc1ccc(Cl)cc1Cl)c1cccc(F)c1,6,-3,0,92*,-13,-3
C/C=C/c1ccc(OCCCNC(C)CC)c(OC)c1 (stereo unspecified),8,4,3,-4,59*,-6
CCOC(=O)N1CCC(NC(=O)C2CCN(S(=O)(=O)N3CCCC3)CC2)CC1,1,-2,5,-2,-28,7
Cc1cc(=O)[nH]c(N/N=C/C2=C(N3CCOCC3)C(=C\c3ccc(Cl)cc3)/CC2)n1,56*,5,-6,-3,32,-10
COc1cc(/C=C2/S/C(=N/S(=O)(=O)c3ccccc3)NC2=O)c([N+](=O)[O-])cc1OC,29,20,40*,0,21,46*
Cc1ccc2[nH]c3c(c2c1)CN(C(=O)CN1CCN(C(=O)c2ccco2)CC1)CC3,11,32*,48*,x,-36,30
Oc1ccc(Nc2ccnc3cc(Cl)ccc23)cc1,20,5,9,x,-10,12
CN1C(=O)/C(=C/c2cn(CC(=O)N3CCCCC3)c3ccccc23)c2ccccc21,97*,6,-2,-3,-23,-10
OC(CNCC(c1ccco1)N1CCCCC1)c1ccccc1 (stereo unspecified),21,0,-1,1,63*,0
CC(=O)c1ccc(S(=O)(=O)N(C)CCCC(=O)N(C)Cc2c(F)cccc2Cl)cc1,x,3,0,x,x,8
Cc1ccc(NC(=O)COC(=O)CCc2c(C)nc3ncnn3c2C)cc1,x,-7,x,x,x,x
CN(C)S(=O)(=O)c1cc(S(=O)(=O)N(C)C)c(Cl)cc1N,28,-4,1,2,70*,3
SMILES,Mcl1 Noxa PPI,GLD-1 RNA inh,Bcl-xL primary,Mcl-1 Bim block,Mcl1 Bid PPI,MCL1 BIM primary
Nc1nnc(CC(=O)N/N=C/c2ccc(-c3ccccc3Cl)o2)s1,35,-3,12,-8,-2,4
O=C(Nc1nc(-c2ccccc2)cs1)c1ccc2c(c1)S(=O)(=O)c1ccccc1C2=O,40,5,6,0,30,-3
C=CCC1(CC=C)CCCN1C(=O)C1CCC(=O)N(CCc2ccccc2)C1 (stereo unspecified),x,3,13,x,x,8
CC(=O)Nc1ccc(NC(=O)CSc2ccccn2)cc1,-7,-3,3,-8,-5,-5
CCOC(=O)CC(=O)CSc1nc2ccc(C)cc2cc1C#N,42,83*,29,0,-27,15
O=C(CSc1nnc(NC(=O)C2CC(=O)N(c3ccc(F)cc3)C2)s1)NCc1ccco1 (stereo unspecified),x,0,6,x,x,4
O=C(Nc1cccc(-c2cn3cccnc3n2)c1)c1ccc2c(c1)OCO2,57*,3,4,-1,41,1
Cc1cccc(CS(=O)(=O)Cc2ccc(C(=O)O)o2)c1,56*,-2,3,-5,-2,4
CCCCCCc1cc2cc(S(=O)(=O)c3ccc(F)c(Cl)c3)c(=O)oc2cc1O,14,97*,7,4,18,3
CCCCC(C(=O)NC1CCCC1)N(C(=O)c1snc(C(N)=O)c1N)c1ccc(C)cc1 (stereo unspecified),x,3,1,x,x,4
COc1ccc(C2CC3(O)NC(=O)C(C#N)(C3C)C2(C#N)C#N)cc1 (stereo unspecified),-3,-3,3,x,-5,-4
CCCCC1=CC2=CC(=O)C(C)(OC(=O)C3CCCC3)C(=O)C2=CO1 (stereo unspecified),40,36*,11,x,-55,32
N#Cc1nc(COc2ccc(F)cc2)oc1N1CCN(Cc2ccccc2)CC1,3,-5,8,1,77*,8
COc1ccc(Cl)cc1NC(=O)CSc1nnc(CNC(=O)c2cccs2)o1,x,-4,-3,x,x,3
Cc1ccc(NC(=O)Nc2nnc(Cc3ccc([N+](=O)[O-])cc3)s2)cc1,-8,0,9,-5,51*,1
CCCc1cc2c(=O)c(-c3nc4ccccc4s3)c(COCC(=O)O)oc2cc1O,73*,x,x,1,2,x
CCOC(=O)[C@H]1[C@H]2COc3ccc(OC)cc3[C@H]2N2C(=O)CNC(=O)[C@@]12C,x,-7,5,x,x,9
COCCn1cc(C(=O)N2CCC(C)CC2)c2c3ccccc3n(C)c2c1=O,15,10,1,2,95*,8
O=C(Nc1nnc(-c2ccccc2Cl)o1)c1cc2cc([N+](=O)[O-])ccc2s1,55*,x,x,-2,35,x
CCOc1cc(C=C2C(=O)c3ccccc3C2=O)ccc1OCC(=O)Nc1ccc(C)cc1,43,6,15,-2,86*,20
CC1(C)C[C@H](O)[C@]2(CO)[C@H](O)C[C@]3(C)C(=CCC4[C@@]5(C)CC[C@H](O)C(C)(C)C5CC[C@]43C)[C@@H]2C1 (stereo partly specified),x,7,x,x,x,x
COc1ccc2oc(=O)c(C(=O)Nc3ccccc3O)cc2c1,26,4,11,x,-9,2
Cc1c(C)n(C)c2ccc(C(=O)NCCN3CCOCC3)cc12,x,-1,9,x,x,7

# High-throughput results deposited in PubChem by several laboratories.
